Measurements taken from PubChem BioAssay (EPA / NIEHS).
Values joined by “and” are separate entries in the source; they are usually repeats but may differ in a detail not shown here. Identical values can stand only once. Records with an inconclusive call do not appear. Where a structure was tested more than once in an assay, its records may differ in their call. Active and inactive are the calls of the source. The calls were made as follows: active = hit-call score of the fitted dose curve at least 0.9, where 1 is the maximum; inconclusive = response in the unintended direction; inactive = score below 0.9.

Legend:
[1] = ATG_XTT_Cytotoxicity: Cytotoxicity Assessment in the Attagene TRANS-FACTORIAL HepG2 Assay (AID 2283584);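 as to AC50: cells exposed to compound for 24 h before reading; active means loss of viability signal versus DMSO baseline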
Outline: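 XTT readout of cell number in transfected HepG2 cells, 24 h post-dosing; DMSO serves as negative control and baseline, with activity taken as loss of viability signal.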

[2] = TOX21_p53_BLA_p2_viability: Viability Assessment in the Tox21 HCT-116 p53 Agonism Beta-lactamase Assay, Phase 2 (AID 2283591);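 also: actives lower the ATP signal meaning cytotoxicity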
Outline: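 HCT116 p53-bla cells, 4000/well, dosed after 5 h plating (217-fold dilution of DMSO stocks) and incubated 16 h at 37C. Viability taken as cellular ATP by CellTiter-Glo luminescence after 30 min RT; signal loss marks cytotoxicity.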

[3] = TOX21_p53_BLA_p4_viability: Viability Assessment in the Tox21 HCT-116 p53 Agonism Beta-lactamase Assay, Phase 4 (AID 2283597);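 also: hits lower the luminescence signal meaning cytotoxicity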
Outline: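 ATP content by CellTiter-Glo luminescence, 30 min RT, read after the beta-lactamase ratio step. Cells: HCT116, 4000/well, compound added after 5 h, exposure 16 h at 37C. Signal loss = reduced viability.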

[4] = biological target: Cellular tumor antigen p53 (Homo sapiens) (UniProt P04637); assay: TOX21_p53_BLA_p4_ratio: Tox21 HCT-116 p53 Agonism Beta-lactamase Assay, Ratio, Phase 4 (AID 2283601)
Cellular tumor antigen p53 (Homo sapiens), sequence (P04637 whole entry, looked up): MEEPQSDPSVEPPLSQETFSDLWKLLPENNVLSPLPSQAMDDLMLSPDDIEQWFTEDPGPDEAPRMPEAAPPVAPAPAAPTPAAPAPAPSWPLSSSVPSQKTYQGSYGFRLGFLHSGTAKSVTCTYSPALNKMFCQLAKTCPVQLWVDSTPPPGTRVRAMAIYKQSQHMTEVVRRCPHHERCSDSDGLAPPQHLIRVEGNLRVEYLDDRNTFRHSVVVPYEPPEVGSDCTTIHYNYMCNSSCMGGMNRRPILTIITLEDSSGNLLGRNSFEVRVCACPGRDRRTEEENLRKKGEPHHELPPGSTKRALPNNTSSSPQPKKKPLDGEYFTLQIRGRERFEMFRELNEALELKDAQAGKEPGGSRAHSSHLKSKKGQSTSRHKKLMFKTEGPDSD
Outline: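 HCT-116 p53 beta-lactamase reporter cells (4000/well) preincubated 5 h, then compound (217-fold dilution of DMSO stock) for 16 h at 37C. CCF4-AM substrate added 2 h at room temperature; 460/530 nm emission ratio fitted upward versus DMSO.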

[5] = biological target: Cellular tumor antigen p53 (Homo sapiens) (UniProt P04637); assay: TOX21_p53_BLA_p2_ratio: Tox21 HCT-116 p53 Agonism Beta-lactamase Assay, Ratio, Phase 2 (AID 2283592)
Outline: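 Readout: blue/green (460/530 nm) FRET emission ratio after 2 h CCF4-AM loading at room temperature, excitation 405 nm. HCT116 p53 bla cells, 16 h compound exposure at 37C, 5% CO2; agonist direction fitted against DMSO baseline.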

[6] = TOX21_p53_BLA_p3_viability: Viability Assessment in the Tox21 HCT-116 p53 Agonism Beta-lactamase Assay, Phase 3 (AID 2283593);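 also: cells exposed to compound for 16 h before reading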
Outline: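 HCT116 cells, 4000/well, dosed 5 h after plating by pin transfer (217-fold dilution from DMSO stock) and incubated 16 h at 37C, 5% CO2. Viability read as ATP luminescence with CellTiter-Glo after 30 min at room temperature.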

[7] = biological target: Cellular tumor antigen p53 (Homo sapiens) (UniProt P04637); assay: TOX21_p53_BLA_p5_ratio: Tox21 HCT-116 p53 Agonism Beta-lactamase Assay, Ratio, Phase 5 (AID 2283599)
Outline: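 HCT-116 p53-bla cells (4000/well) plated 5 h, dosed with compound (217-fold DMSO dilution) for 16 h at 37 C; CCF4-AM substrate 2 h at room temperature. Activity is the 460/530 nm emission ratio (405 nm excitation), fitted in gain-of-signal direction versus DMSO.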

[8] = TOX21_p53_BLA_p5_viability: Viability Assessment in the Tox21 HCT-116 p53 Agonism Beta-lactamase Assay, Phase 5 (AID 2283600)
Outline: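 ATP luminescence (CellTiter-Glo, 30 min, RT) served as the viability read-out, with loss of signal indicating cytotoxicity. Compounds in DMSO were pinned at a 217-fold dilution onto 4000 cells/well and incubated 16 h, 37C.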

[9] = biological target: Cellular tumor antigen p53 (Homo sapiens) (UniProt P04637); assay: TOX21_p53_BLA_p3_ratio: Tox21 HCT-116 p53 Agonism Beta-lactamase Assay, Ratio, Phase 3 (AID 2283596)
Outline: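 Cells were seeded at 4000/well, rested 5 h at 37C, then dosed with DMSO compound solutions (217-fold dilution) for 16 h. CCF4-AM substrate was loaded for 2 h at room temperature, and the 460/530 nm emission ratio was fitted for gain of signal versus DMSO.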

Measured: AC50

O=C(Nc1ccc2c(O)c(N=Nc3ccc(N=Nc4ccc(S(=O)(=O)O)cc4)cc3)c(S(=O)(=O)O)cc2c1)c1ccccc1
inactive: [1] | [2] | [3] | [4]

CC(C)OCCO
not listed: [2] | [4] | [9]
inactive: all other assays above

C=CCCC(=O)/C=C/C1C(C)=CCCC1(C)C (centres undefined)
not listed: [6] | [9]
inactive: all other assays above

COc1cc(CCC(C)=O)ccc1O
inactive: [1] | [5] | [6] | [7]

CC(=O)OCCCc1ccccc1
not listed: [2] | [3] | [8]
inactive: all other assays above

Cc1cc(=O)oc2cc(N(C)C)ccc12
active: [5] 51.5 µM | [7] 47.9 µM | [4] 53.6 µM
inactive: [1] | [6] | [3]

N#Cc1cscn1
not listed: [2] | [7]
inactive: all other assays above

CCCCCCCCCCCCCC(=O)OCC(O)CO (centres undefined)
inactive: [1] | [2] | [5] | [7] | [8]

CCCC(C)C(O)CC (centres undefined)
not listed: [2] | [7] | [8]
inactive: all other assays above

CCOC(=O)[C@@H](C)Oc1ccc(Oc2nc3ccc(Cl)cc3o2)cc1
inactive: [1] | [2] | [5] | [7]

COc1ccc(N=Nc2cc(C)c(N=Nc3ccc(S(=O)(=O)O)cc3)cc2OC)cc1
not listed: [5] | [9]
inactive: all other assays above

C=CCOC(=O)CCCCCC
inactive: [1] | [2] | [9] | [3] | [4]

CC(C)NCC(O)COc1ccc(CC(N)=O)cc1 (centres undefined)
inactive: [1] | [2] | [5] | [7] | [8]

Cc1occc(=O)c1OC(=O)C(C)C
inactive: [1] | [5] | [6] | [9]

Nc1c(Cl)cc(Cl)cc1[N+](=O)[O-]
not listed: [6] | [7] | [9]
inactive: all other assays above

CCCCCCCCSCCO
inactive: [1] | [2] | [7]

CC=CC=CCOC(=O)C(C)C
inactive: [1] | [2] | [6] | [9] | [3]

O=CN1CCOCC1
inactive: [1] | [2] | [5] | [7] | [4]

CC(=O)C(C)O (centres undefined)
not listed: [2] | [8]
inactive: all other assays above

CCCCC(CC)(CO)CO
not listed: [2] | [3] | [9]
inactive: all other assays above

O=[N+]([O-])c1cccc(Cl)c1
not listed: [2] | [3] | [8]
inactive: all other assays above

Cc1c(Cl)cccc1[N+](=O)[O-]
not listed: [2] | [3] | [4]
inactive: all other assays above

Nc1ccc(NCCO)c([N+](=O)[O-])c1
inactive: [1] | [5] | [3] | [7] | [4]

CC(=O)O[C@H]1C[C@@H]2CC[C@@]1(C)C2(C)C
inactive: [1] | [5] | [9] | [7] | [8]

ON=C1CCCCC1
not listed: [2] | [6]
inactive: all other assays above

CN(C)CCOC(C)(c1ccccc1)c1ccccn1 (centres undefined)
not listed: [2] | [6]
inactive: all other assays above

CC1=NN(c2ccc(S(=O)(=O)O)cc2)C(=O)C1
inactive: [1] | [5] | [9] | [7] | [8]

CCCCOC(=O)CCCCCCCC(=O)OCCCC
inactive: [1] | [5] | [7]

CC(C)Nc1nc(N)nc(Cl)n1
inactive: [1] | [4]

CCc1ccc(O)c(OC)c1
inactive: [1] | [6] | [7]

CCc1ccc(O)cc1
not listed: [1] | [4]
inactive: all other assays above

CCCC[O][Al]([O]CCCC)[O]CCCC
not listed: [2] | [6] | [8]
inactive: all other assays above

CCCCCCCCCCCCN1CCCCCC1=O
active: [1] 29.9 µM
inactive: [5] | [6] | [7] | [4]

COC(=O)Nc1ccc(Cl)c(Cl)c1
not listed: [1]
inactive: all other assays above

CCCCC1CCC(O)CC1 (centres undefined)
inactive: [1] | [5] | [9] | [8]
active: [7] 83.6 µM

Nc1ccc2c(O)cc(S(=O)(=O)O)cc2c1
inactive: [2] | [6] | [9] | [3] | [8]
active: [5] 23.1 µM and 18.3 µM | [9] 12.9 µM | [7] 33.1 µM and 21.3 µM | [4] 46.1 µM and 16 µM

O=C(O)CCCCCCCCCCCC(=O)O
not listed: [1] | [4]
inactive: all other assays above

O=C1CCCC=CCCCCCCCCCC1
inactive: [1] | [5] | [3]

Cc1cc(S(=O)(=O)O)ccc1N=Nc1c(O)ccc2ccccc12
inactive: [1] | [5] | [3] | [8]

CC(C)(CO)[C@@H](O)C(=O)NCCC(=O)O
inactive: [1] | [5] | [9] | [7] | [4]

C[C@@H]1CCN(C(=O)[C@H](CCCN=C(N)N)NS(=O)(=O)c2cccc3c2NC[C@H](C)C3)[C@@H](C(=O)O)C1
not listed: [2] | [3] | [6]
inactive: all other assays above

O=C(O)COCC(=O)O
inactive: [1] | [5] | [9] | [8] | [4]

C=CC(=O)OCCC#N
inactive: [1] | [6] | [7] | [8] | [4]

CC[N+](C)(CC)CC
inactive: [1] | [5] | [7] | [4]

CC1=CC[C@@]23C[C@@H]1C(C)(C)[C@@H]2CC[C@H]3C
inactive: [1] | [8]

[O-]n1ccccc1=S.[O-]n1ccccc1=S.[Zn+2]
active: [2] 14.3 µM [middle of 4 runs] | [5] 33.8 µM [middle of 4 runs] | [6] 20.3 µM [middle of 4 runs] | [9] 35.7 µM [middle of 4 runs] | [3] 15.4 µM [middle of 4 runs] | [7] 24.8 µM [middle of 4 runs] | [8] 19.1 µM [middle of 4 runs] | [4] 21.1 µM [middle of 4 runs]

CCC1(C)NC(=O)NC1=O (centres undefined)
inactive: [2] | [5] | [6]

CCCC(=O)OCCc1ccccc1
inactive: [1] | [9] | [7] | [4]

CCOc1ccc(N=Nc2ccc(C=Cc3ccc(N=Nc4ccc(OCC)cc4)cc3S(=O)(=O)O)c(S(=O)(=O)O)c2)cc1
inactive: [1] | [6] | [8] | [4]

CS(=O)(=O)c1ccc(C2=C(c3ccccc3)C(=O)OC2)cc1
inactive: [1] | [8] | [4]

CCCCCC(C)=O
not listed: [2] | [6] | [8]
inactive: all other assays above

CCCC(=O)C(CC)Sc1ccoc1C (centres undefined)
inactive: [1] | [6] | [3] | [8] | [4]

CCCCC(CC)COC(=O)c1ccc(O)cc1 (centres undefined)
inactive: [6]
active: [2] 41.9 µM and 67.8 µM | [5] 76.7 µM and 74.7 µM | [6] 84.1 µM | [9] 72.6 µM and 85.1 µM | [3] 72.2 µM and 45.9 µM | [7] 69.4 µM and 62.4 µM | [8] 56.6 µM and 66.6 µM | [4] 86 µM and 72.3 µM

COS(=O)(=O)O
inactive: [1] | [8] | [4]

CCCC[P+](CCCC)(CCCC)CCCC
active: [8] 14.5 µM
inactive: [2] | [5] | [6] | [9] | [3] | [7] | [8] | [4]

O=C(CC(=O)c1ccccc1)c1ccccc1
not listed: [1]
inactive: all other assays above

N#Cc1ccc(CC(=O)c2cccc(C(F)(F)F)c2)cc1
inactive: [1] | [7] | [8] | [4]

NC1CCCCC1N (centres undefined)
not listed: [1] | [9]
inactive: all other assays above

CC1(C)O[C@@H]2[C@@H](CO[C@@]3(COS(N)(=O)=O)OC(C)(C)O[C@@H]23)O1
not listed: [1] | [7]
inactive: all other assays above

CCC(Cl)C(Cl)C(Cl)CC(Cl)C(Cl)C(C)Cl (centres undefined)
not listed: [1]
inactive: all other assays above

OCC#CCO
not listed: [1]
inactive: all other assays above
